The structures appear in SMILES notation. A number with no mark means an inactive call. Results filed as inconclusive are left out. Active and inactive are the calls of the source. Unless noted, the call rests on the fitted dose curve; in most records, active means well fitted curve in the direction sought with a large enough effect in the repeat runs; inconclusive means weak or mixed curves; inactive means no such curve, though single readings can be large; an effect the other way counts as inactive or inconclusive.

Assay [1] in a line: qHTS RealTime-Glo MT Cell Viability Assay in HEK293 cells - 0 hour (AID 1224880). Further: top concentration of the series differs between compounds; nearly all actives have a fitted effect of over 45% in size. The gist of the method:
(§1)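 Viable HEK293 cells reduce a cell-permeant prosubstrate; the product diffuses out and is consumed by NanoLuc in the medium to give light. Compounds went in after a 5 h incubation and plates were read over the treatment course.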
Background: Quantitative high-throughput screening tests each substance at several concentrations.

Assay [2] can be described thus: A CellTox Green Cytotoxicity Assay to monitor cytotoxicity in HEK293 cells - 32 hour (AID 1224881). Further: nearly all actives have a fitted effect of over 40% in size. The gist of the method: (§2)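 Fluorescence intensity, read at 0, 8, 16, 24, 32 and 40 h of compound treatment, reflected dye binding to DNA of dead HEK293 cells; compounds (23 nL, DMSO) were added 5 h after plating cells with reagent.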
Assay [3] is described as follows: A CellTox Green Cytotoxicity Assay to monitor cytotoxicity in HepG2 cells - 0 hour (AID 1224882). Further: nearly all actives have a fitted effect of over 35% in size. Summed up:
(§3)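 Using 1536-well format, dye-containing HepG2 suspension was seeded, allowed 5 h at 37 C/5% CO2, dosed by pintool with compounds, positive and negative controls, and imaged for fluorescence across 40 h.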

Assay [4] can be described thus: A CellTox Green Cytotoxicity Assay to monitor cytotoxicity in HepG2 cells - 32 hour (AID 1224883). Further: nearly all actives have a fitted effect of over 50% in size. The gist of the method: as §3
A short description of assay [5]: A CellTox Green Cytotoxicity Assay to monitor cytotoxicity in HEK293 cells - 8 hour (AID 1224884). Further: nearly all actives have a fitted effect of over 35% in size. The gist of the method: as §2
The nature of assay [6]: qHTS RealTime-Glo MT Cell Viability Assay in HepG2 cells - 16 hour (AID 1224885). Further: nearly all actives have a fitted effect of over 50% in size. Summed up:
(§4)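 Real-time, nonlytic viability: 600 HepG2 cells/well mixed with NanoLuc enzyme plus prosubstrate; 5 h settle, compound (DMSO) added by pintool; luminescence monitored over 40 h at 37 C.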

A short description of assay [7]: qHTS RealTime-Glo MT Cell Viability Assay in HEK293 cells - 24 hour (AID 1224886). Further: top concentration of the series differs between compounds; nearly all actives have a fitted effect of over 50% in size. The gist of the method: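 Cells + reagent dispensed (600 cells/well, HEK293) → 5 h at 37 C/5% CO2 → 23 nL compound in DMSO pinned → 40 h at 37 C → luminescence read at 0, 8, 16, 24, 32, 40 h.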
Assay [8] in a line: qHTS RealTime-Glo MT Cell Viability Assay in HEK293 cells - 8 hour (AID 1224887). Further: top concentration of the series differs between compounds; nearly all actives have a fitted effect of over 50% in size. The gist of the method: as §1
A short description of assay [9]: A CellTox Green Cytotoxicity Assay to monitor cytotoxicity in HEK293 cells - 16 hour (AID 1224888). Further: nearly all actives have a fitted effect of over 35% in size. The gist of the method:
as §2

A short description of assay [10]: qHTS RealTime-Glo MT Cell Viability Assay in HepG2 cells - 0 hour (AID 1224889). Further: nearly all actives have a fitted effect of over 50% in size. Summed up:
as §4

Assay [11] can be described thus: A CellTox Green Cytotoxicity Assay to monitor cytotoxicity in HepG2 cells - 8 hour (AID 1224890). Further: nearly all actives have a fitted effect of over 45% in size. Summed up: as §3
The nature of assay [12]: qHTS assay to identify small molecule antagonists of the estrogen receptor alpha (ER-alpha) signaling pathway using the BG1 cell line in the presence of 0.1 nM 17-beta-estradiol - cell viability counter screen (AID 1259241). Further: nearly all actives have a fitted effect of over 40% in size. The gist of the method:
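The cell line endogenously expresses full-length ER-alpha and carries four EREs driving luciferase. Cells are cultured 5 days hormone-free, treated 22 hr with compounds and 0.1 nM estradiol, then viability is read by fluorescence.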

A short description of assay [13]: qHTS assay to identify small molecule antagonists of the androgen receptor (AR) signaling pathway using the MDA cell line in the presence of 0.5 nM R1881 - cell viability counter screen (AID 1259242). Further: nearly all actives have a fitted effect of over 45% in size. The gist of the method:
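Viability of MDA-kb2 cells was multiplexed with the luciferase AR readout; after 16 hr with compounds and R1881 at 0.5 nM final, CellTiter-Fluor fluorescence was recorded.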

The nature of assay [14]: qHTS assay to identify small molecule HDAC inhibitors (AID 1259364). Further: potency means the concentration at half of the fitted maximal effect.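 Further: wild-type HCT-116 cells with endogenous class I/II HDAC activity; nearly all actives have a fitted effect of over 45% in size.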 The gist of the method: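 Read-out: luminescence of HDAC-Glo I/II reagent, 30 min RT, reflecting class I/II deacetylase activity in whole HCT-116 cells pre-exposed 2 h to DMSO-dissolved compounds.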
Assay [15] in a line: qHTS assay to identify small molecule HDAC inhibitors - cell viability counter screen (AID 1259365). The gist of the method: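 Viability readout: CellTiter-Glo luminescence. Wild-type HCT-116 cells, 2hr compound treatment following overnight attachment at 37 C.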
The nature of assay [16]: qHTS assay to identify small molecule agonists of the sonic hedgehog signaling (Shh) pathway - cell viability counter screen (AID 1259366). Further: nearly all actives have a fitted effect of over 50% in size. Summed up: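 Viability measured fluorometrically (CellTiter-Fluor, 1hr, 37C) in 3T3 Gli1-Luc reporter cells after 23hr compound exposure within a 24hr incubation at 37C/5% CO2.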
The nature of assay [17]: qHTS assay to identify small molecule antagonists of the sonic hedgehog signaling (Shh) pathway - cell viability counter screen (AID 1259367). Further: nearly all actives have a fitted effect of over 55% in size. Summed up: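 After a 4 hr settling period, 3T3 Gli1-Luc cells were treated with DMSO-dissolved chemicals and conditioned medium, kept 24 hr at 37C in 5% CO2, and assayed for viability by CellTiter-Fluor fluorescence following 1 hr reagent incubation.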

Assay [18] is described as follows: qHTS assay to identify small molecule phospholipidosis (PLD) inducers (AID 1259344; active means well fitted curve in the direction sought with a large enough effect; an effect the other way counts as inactive or inconclusive). Summed up:
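HepG2 cells grown on collagen I take up LipidTOX Red while exposed to compound for 24 h; after fixation they are imaged at 20x and pit metrics are extracted.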

The target in assay [19] is Estrogen receptor (Homo sapiens) (UniProt P03372). Nature of the assay: qHTS assay to identify small molecule antagonists of the estrogen receptor alpha (ER-alpha) signaling pathway using the BG1 cell line in the presence of 0.1 nM 17-beta-estradiol (AID 1259244). Further: nearly all actives have a fitted effect of over 50% in size. The gist of the method:
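Estradiol at 0.1 nM (final) stimulates the endogenous ER-alpha of VM7Luc4E2 cells carrying an ERE-driven luciferase; compounds are co-incubated 22 h at 37C and luciferase output quantified by luminescence.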

Estrogen receptor (Homo sapiens), sequence (P03372 whole entry, looked up): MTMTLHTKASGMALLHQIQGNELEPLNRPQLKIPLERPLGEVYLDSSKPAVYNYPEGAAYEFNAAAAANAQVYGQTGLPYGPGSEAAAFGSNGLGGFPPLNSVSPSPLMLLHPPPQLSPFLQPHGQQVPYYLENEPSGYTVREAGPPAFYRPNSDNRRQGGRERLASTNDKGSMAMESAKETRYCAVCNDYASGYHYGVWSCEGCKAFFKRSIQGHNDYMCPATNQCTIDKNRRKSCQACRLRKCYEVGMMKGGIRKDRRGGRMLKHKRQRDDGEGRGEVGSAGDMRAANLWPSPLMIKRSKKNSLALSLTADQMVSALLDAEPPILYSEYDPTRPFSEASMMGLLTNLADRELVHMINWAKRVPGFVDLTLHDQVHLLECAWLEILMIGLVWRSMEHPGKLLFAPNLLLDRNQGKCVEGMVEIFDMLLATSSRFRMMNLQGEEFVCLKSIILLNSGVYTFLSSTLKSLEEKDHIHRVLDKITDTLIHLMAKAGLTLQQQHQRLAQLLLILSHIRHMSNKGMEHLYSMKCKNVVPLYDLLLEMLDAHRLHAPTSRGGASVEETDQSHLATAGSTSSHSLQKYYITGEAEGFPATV

On to `CC(C)(O)C(=O)O`, for which the Potency result in assay [1], in assay [2], in [3], in assay [4], in assay [5] and in assay [7] was “inactive” each time. Also, the Potency entry in [8], in assay [9], in assay [10], in assay [11], in [12] and in assay [13] was “inactive” throughout. In addition, the Potency entry in [14], in assay [16] and in assay [17] was “inactive” each time. Also, the outcome in [6] and in [15] was inactive.

Consider `CC(C)(C(=O)O)c1ccc(C(O)CCCN2CCC(C(O)(c3ccccc3)c3ccccc3)CC2)cc1` (stereo not given), for which the Potency entry in assay [1], in assay [2], in assay [3], in assay [4], in assay [5] and in assay [7] was “inactive” throughout. Also, the Potency result in assay [8], in [9], in assay [10], in assay [11], in assay [12] and in assay [13] was “inactive” throughout. Also, the Potency result in [18], in [14], in assay [16] and in assay [17] was “inactive” in each case. For the same compound, the compound was called inactive in assay [6] and in [15].

For `CC(CN=Cc1ccccc1O)N=Cc1ccccc1O` (stereo not given), the Potency result in assay [1], in assay [2], in assay [3], in [4], in [5] and in [7] was “inactive” throughout. For the same compound, the Potency entry in assay [8], in [9], in assay [10], in assay [11], in assay [12] and in assay [13] was “inactive” each time. Moreover, the Potency entry in assay [14], in assay [16] and in [17] was “inactive” in each case. The call in assay [6] and in assay [15] was inactive.

With `Cc1cc(C)n(CO)n1`, the Potency result in [1], in assay [2], in [3], in assay [4], in [5] and in [7] was “inactive” each time. The Potency entry in assay [8], in [9], in [10], in assay [11], in [12] and in assay [13] was “inactive” in each case. Further, the Potency entry in assay [19], in assay [16] and in [17] was “inactive” in each case. Moreover, the outcome in [6] and in [15] was inactive.

As for `O=C(O)c1ccccc1[N+](=O)[O-]`, the Potency entry in assay [1], in assay [2], in assay [3], in assay [4], in [5] and in assay [7] was “inactive” each time. For the same compound, the Potency result in assay [8], in [9], in assay [10], in assay [11], in [12] and in assay [13] was “inactive” each time. Besides, the Potency entry in assay [14], in assay [16] and in assay [17] was “inactive” each time. Besides, the compound was classed as inactive in [6] and in assay [15].

For the compound `COc1ccc(/C(C)=C/C(=O)O)c(OC)c1`, the Potency entry in [1], in assay [2], in assay [3], in assay [4], in [5] and in assay [7] was “inactive” each time. Moreover, the Potency result in assay [8], in [9], in assay [10], in assay [11], in assay [12] and in assay [13] was “inactive” in each case. Besides, the Potency result in assay [16] and in assay [17] was “inactive” in each case. In addition, in assay [6], the compound was called inactive.

For the compound `C/C(=C\C(C)CC(C)CC(C)C)C1CC(=O)OC1=O` (stereo not given), the Potency entry in assay [1], in assay [2], in assay [3], in [4], in assay [5] and in assay [7] was “inactive” in each case. Also, the Potency entry in assay [8], in assay [9], in assay [10], in assay [11], in [12] and in assay [13] was “inactive” in each case. Besides, the Potency entry in [19], in assay [16] and in assay [17] was “inactive” in each case. Further, the outcome in assay [6] was inactive.

On to `CCC(CC)C(=O)O`, for which the Potency entry in [1], in [2], in assay [3], in [4], in assay [5] and in [7] was “inactive” throughout. The Potency entry in assay [8], in [9], in assay [10], in [11], in assay [12] and in assay [13] was “inactive” in each case. The Potency result in assay [19], in assay [16] and in assay [17] was “inactive” throughout. Besides, the result in [6] was inactive.

Regarding `OCCOc1cccc(OCCO)c1`, the Potency entry in assay [1], in assay [2], in assay [3], in [4], in [5] and in [7] was “inactive” in each case. Besides, the Potency result in [8], in [9], in assay [10], in [11], in [12] and in [13] was “inactive” in each case. The Potency entry in assay [16] and in [17] was “inactive” throughout. The compound was classed as inactive in assay [6] and in assay [15]. In addition, the Potency in [14] is 24.3 µM (active).

Source of the values: PubChem BioAssay (Tox21).
